High-throughput results deposited in PubChem BioAssay by National Center for Advancing Translational Sciences (NCATS).
D3 ag: qHTS of D3 Dopamine Receptor Agonist: qHTS. D(3) dopamine receptor (Homo sapiens), P35462. D3R DiscoveRx beta-arrestin cells, luminescence, 90 min. max activation, %. actives 0.58% (n = 410,000). AID 652048, 2013; in the data active = max activation above about 30%; also: 0% is about no effect
Target sequence (P35462 whole entry, looked up): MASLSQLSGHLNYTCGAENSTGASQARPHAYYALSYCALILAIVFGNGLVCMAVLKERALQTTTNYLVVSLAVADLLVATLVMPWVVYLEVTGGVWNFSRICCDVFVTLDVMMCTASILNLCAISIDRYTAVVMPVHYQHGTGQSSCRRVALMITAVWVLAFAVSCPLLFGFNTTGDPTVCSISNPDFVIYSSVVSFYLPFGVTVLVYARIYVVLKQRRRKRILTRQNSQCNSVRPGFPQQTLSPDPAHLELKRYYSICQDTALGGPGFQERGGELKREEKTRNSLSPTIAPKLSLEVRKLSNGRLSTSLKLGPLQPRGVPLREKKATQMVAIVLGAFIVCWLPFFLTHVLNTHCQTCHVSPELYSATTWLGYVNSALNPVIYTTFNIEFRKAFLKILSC
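Agonist mode: compounds and dopamine controls were applied to plated cells for 90 min at 37 degrees C after an overnight attachment at 1500 cells/well. Luminescent read-out followed 30 - 60 minutes at room temperature with DiscoveRx detection reagent.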
TDP1 cell noCPT: qHTS for Inhibitors of human tyrosyl-DNA phosphodiesterase 1 (TDP1): qHTS in cells in absence of CPT. Potency, µM (highest dose often 46.2 µM), for the others: at the top dose activity change, negative = growth inhibition, usual class: inhibitors. actives 15% (n = 420,000). DT40 Tdp1-/- hTDP1 cells, no CPT, ATP luminescence, 48 h; also: potency is read from the fitted curve at half-maximal effect; % is scaled to controls: 0 for no effect and ±100 for the full control effect; nearly all actives have a fitted effect of over 55% in size
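Chicken DT40 Tdp1-/- cells complemented with human TDP1, screened without camptothecin (DMSO vehicle only), 400 cells/well. Compounds pin-transferred, cells incubated at 37 °C for at least 48 hr. Growth read as ATP-dependent luminescence (CellTiter-Glo, 30 min at RT).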
DRD3 antagonist: qHTS of D3 Dopamine Receptor Antagonist: qHTS | D(3) dopamine receptor (Homo sapiens), P35462 | D3R cells, DiscoveRx beta-arrestin luminescence, antagonist mode; hits give low values | max response, negative = inhibition, % | actives 2.5% (n = 360,000) | AID 652054, 2013; in the data active = max response below about -50%; inconclusive = no clear call, values can overlap the other calls; also: % is scaled to controls: 0 for no effect and ±100 for the full control effect
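Cells plated overnight at 1500 cells/well, then exposed to library compounds with dopamine controls for 90 minutes at 37 degrees C. DiscoveRx reagent added for 30–60 minutes at room temperature; luminescence read, quantitative HTS format.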
TDP1 cell CPT: qHTS for Inhibitors of human tyrosyl-DNA phosphodiesterase 1 (TDP1): qHTS in cells in presence of CPT. Potency, µM (doses to about 46.2 µM), for the others: top-dose activity change, negative = growth inhibition, usual class: inhibitors. actives 12% (n = 420,000). chicken DT40 Tdp1-/-;hTDP1 cells + 20 nM CPT, ATP luminescence, 48 h; also: potency is read from the fitted curve at half-maximal effect; % is scaled to controls: 0 for no effect and ±100 for the full control effect; nearly all actives have a fitted effect of over 55% in size
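Chicken DT40 Tdp1-/- cells stably complemented with human TDP1 were seeded at 400 cells/well in medium containing 20 nM camptothecin, exposed to pin-transferred compounds, and grown at 37 °C for at least 48 hr. Viability was read as ATP luminescence.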
IL-1B inflam inh: qHTS for Inhibitors of Inflammasome Signaling: IL-1-beta AlphaLISA Primary Screen. actives 4.7% (n = 360,000). THP-1 LPS/ATP IL-1B secretion, AlphaLISA, 16 h; hits give low values. activity change, % at 57.5 µM. AID 743279, 2014; in the data active = activity change below about -50%; inconclusive = mostly about -30% to -49%; also: % is scaled to controls: 0 for no effect and ±100 for the full control effect
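Secreted IL-1B measured by AlphaLISA bead assay after 16 h compound exposure of THP-1 cells; compounds (final up to 57.5 uM) added 1 h before LPS (250 ng/mL) and ATP (1.25 mM) stimulation; lower signal means less secretion.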
ClpP mod: qHTS Assay for Activators of ClpP; ATP-dependent Clp protease proteolytic subunit (Bacillus subtilis (strain 168)), P80244; purified B. subtilis ClpP, FRET peptide cleavage, 20 min; Potency, µM (series often up to 57.5 µM), for inactives: top-dose activity change, negative = active; actives 1.9% (n = 340,000); AID 651965, 2013; active = well fitted falling curve with a large enough effect; inconclusive = small, poorly fitted or top-dose-only effect; inactive = no such curve, though single readings can be large or run the other way; also: potency is read from the fitted curve at half-maximal effect; the source files actives as falling curves though it sought activators and does not explain the sign; nearly all actives have a fitted effect of over 65% in size
Target sequence (P80244 whole entry, looked up): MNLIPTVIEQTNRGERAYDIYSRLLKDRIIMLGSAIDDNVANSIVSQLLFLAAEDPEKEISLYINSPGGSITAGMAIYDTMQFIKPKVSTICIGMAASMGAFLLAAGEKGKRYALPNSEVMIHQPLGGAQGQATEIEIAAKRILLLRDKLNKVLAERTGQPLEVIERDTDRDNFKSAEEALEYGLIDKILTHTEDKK
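ClpP 10 microg/mL final, pH 8 Tris/KCl buffer with BSA, glycerol, Tween-20; compound pinned in; FRET-FV substrate; RT 20 min; Ex320/Em430; ΔFRET vs ADEP 5.8 microM, DMSO, no enzyme.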
* = called active by the depositor. The list is not random: actives were taken first. Their share in the collection is about 21%. Unless noted, calls follow the shape of the dose curve; as a rule, active = well fitted inhibition curve with a large enough effect; inconclusive = small, poorly fitted or top-dose-only effect; inactive = flat fitted curve, though single readings scatter.

How did COc1ccccc1NC(=O)Cn1nc(Cc2cccnc2)c2ccccc2c1=O do in these assays?
D3 ag: 4; TDP1 cell noCPT: -10%; DRD3 antagonist: 6; TDP1 cell CPT: -2%; IL-1B inflam inh: -4

How did Cc1cc(N(C)C)cc(C)c1/C=C/c1cc[n+](C)c2ccccc12 do in these assays?
TDP1 cell noCPT: 0.56µM*; TDP1 cell CPT: 0.56µM*; ClpP mod: -18%

Results for O=C(CN1C(=O)CCC1=O)NCC12CC3CC(CC(C3)C1)C2 ?
D3 ag: 4; TDP1 cell noCPT: 26µM*; DRD3 antagonist: 19; TDP1 cell CPT: inconclusive; IL-1B inflam inh: inconclusive; ClpP mod: 0%

How did C[C@H]1COC(=O)[C@@H](Cc2ccc(F)cc2)C/C=C\C[C@H](CC(=O)N(CCO)Cc2ccccc2)C(=O)N1 do in these assays?
D3 ag: -2; TDP1 cell noCPT: 23µM*; DRD3 antagonist: 0; TDP1 cell CPT: 21µM*; IL-1B inflam inh: 24; ClpP mod: 1%

What do the screens show for `COc1ccc(S(=O)(=O)N2CCCCC2)cc1NC(=O)C1CC(=O)N(Cc2ccco2)C1` (configuration not stated)?
D3 ag: 2; TDP1 cell noCPT: 1%; DRD3 antagonist: 8; TDP1 cell CPT: 0%; IL-1B inflam inh: -1

What do the screens show for `COc1cccc(C2=NN(C(=O)c3ccc(C)o3)C(O)(C(F)(F)F)C2)c1` (configuration not stated)?
D3 ag: 6; TDP1 cell noCPT: 10µM*; DRD3 antagonist: -12; TDP1 cell CPT: inconclusive; IL-1B inflam inh: inconclusive; ClpP mod: -10%

Results for CSCCC(NS(=O)(=O)c1cccc(C(F)(F)F)c1)C(=O)N(C)CCOc1ccc(Cl)cc1 (configuration not stated) ?
D3 ag: 5; TDP1 cell noCPT: inconclusive; DRD3 antagonist: 9; TDP1 cell CPT: inconclusive; IL-1B inflam inh: -57*; ClpP mod: 2%

What do the screens show for `O=Cc1sc(Nc2ccccc2)nc1Cl`?
D3 ag: -6; TDP1 cell noCPT: inconclusive; DRD3 antagonist: -14; TDP1 cell CPT: -29%; IL-1B inflam inh: -17; ClpP mod: -5%

Results for CCCN(CC(=O)Nc1ccc(C)cc1Br)CC(=O)Nc1ccc(F)c(F)c1F ?
D3 ag: -8; TDP1 cell noCPT: 18µM*; DRD3 antagonist: -14; TDP1 cell CPT: inconclusive; IL-1B inflam inh: -29; ClpP mod: -1%

How did CN(C)S(=O)(=O)c1cccc(NC(=O)c2cc(=O)[nH]c(=O)[nH]2)c1 do in these assays?
D3 ag: 3; TDP1 cell noCPT: 9%; DRD3 antagonist: 19; TDP1 cell CPT: 14%; IL-1B inflam inh: 13; ClpP mod: -7%

What do the screens show for `COC(=O)C[C@H]1C[C@@H]2c3cc(NC(=O)CN(C)C)ccc3O[C@@H]2[C@H](CO)O1`?
D3 ag: -10; TDP1 cell noCPT: inconclusive; DRD3 antagonist: inconclusive; TDP1 cell CPT: -23%; IL-1B inflam inh: 22; ClpP mod: -3%

What do the screens show for `Cc1ccc(S(=O)(=O)N2CC(O)CC2C(=O)O)cc1` (configuration not stated)?
D3 ag: -14; TDP1 cell noCPT: -1%; DRD3 antagonist: -15; TDP1 cell CPT: 1%; IL-1B inflam inh: 29; ClpP mod: 35µM*

How did N/C(=N\OC(=O)c1cccc(Cn2cc(C(F)(F)F)ccc2=O)c1)c1ccccc1 do in these assays?
D3 ag: 3; TDP1 cell noCPT: -21%; DRD3 antagonist: 0; TDP1 cell CPT: -4%; IL-1B inflam inh: 0; ClpP mod: 0%

Results for CCOC(=O)[C@]12CCC=C1N(Cc1cccc3ccccc13)C(=O)[C@H](CC(=O)NCCCCc1ccccc1)C2 ?
D3 ag: -5; TDP1 cell noCPT: 16µM*; DRD3 antagonist: -9; TDP1 cell CPT: 23µM*; IL-1B inflam inh: -70*; ClpP mod: -5%

Results for COc1cc(/C=N/NC(=O)c2cccc(C)c2)ccc1OCC(=O)Nc1ccccc1 ?
D3 ag: -7; TDP1 cell noCPT: 18µM*; DRD3 antagonist: -11; TDP1 cell CPT: inconclusive; IL-1B inflam inh: 13; ClpP mod: 1%

How did O=S(=O)(N/N=C/c1ccc2c(c1)OCO2)c1ccc(Br)cc1 do in these assays?
D3 ag: -6; TDP1 cell noCPT: -2%; DRD3 antagonist: -13; TDP1 cell CPT: -2%; IL-1B inflam inh: 1; ClpP mod: 1%

How did O=C(OCC(=O)N1CCCc2ccccc21)c1ccc(S(=O)(=O)C(F)F)cc1 do in these assays?
D3 ag: 4; TDP1 cell noCPT: 3%; DRD3 antagonist: 4; TDP1 cell CPT: 7%; IL-1B inflam inh: 3; ClpP mod: -14%

How did COc1ccc(C(=O)C[n+]2ccc3c(c2)nc(-c2ccccc2)n3C)cc1 do in these assays?
D3 ag: 0; TDP1 cell noCPT: 8.2µM*; DRD3 antagonist: 26; TDP1 cell CPT: 12µM*; IL-1B inflam inh: -22; ClpP mod: -1%

How did COc1ccc(-c2cnc(N)nc2-c2ccc(OCc3ccccc3)cc2O)cc1 do in these assays?
D3 ag: 13; TDP1 cell noCPT: inconclusive; DRD3 antagonist: 20; TDP1 cell CPT: inconclusive; IL-1B inflam inh: inconclusive

What do the screens show for `COc1cc(C(=O)OCC(=O)N2c3ccccc3NC(=O)C2(C)C)ccc1OCC(C)C`?
D3 ag: 4; TDP1 cell noCPT: inconclusive; DRD3 antagonist: 22; TDP1 cell CPT: inconclusive; IL-1B inflam inh: -81*; ClpP mod: -3%

Results for COc1ccc(C2N(C(=O)CN3CCCC3)CCCN2S(=O)(=O)c2ccccc2)cc1 (configuration not stated) ?
D3 ag: 0; TDP1 cell noCPT: 3%; DRD3 antagonist: 4; TDP1 cell CPT: -2%; IL-1B inflam inh: -1

What do the screens show for `CC(C)Cn1c(N)c(C(=O)COC(=O)c2cnccn2)c(=O)n(C)c1=O`?
D3 ag: 13; TDP1 cell noCPT: -16%; DRD3 antagonist: 0; TDP1 cell CPT: inconclusive; IL-1B inflam inh: 39

How did O=C(CN1CCOCC1)Nc1ccccc1F do in these assays?
D3 ag: 6; TDP1 cell noCPT: 10%; DRD3 antagonist: 7; TDP1 cell CPT: -3%; IL-1B inflam inh: 12; ClpP mod: 0%

Results for CC1=CC(C)(C)N(C(=O)CNC2CCCCC2)c2cc(C)ccc21 ?
D3 ag: -14; TDP1 cell noCPT: inconclusive; DRD3 antagonist: -27; TDP1 cell CPT: inconclusive; IL-1B inflam inh: -21

How did CCCCn1c(-c2cccc(Br)c2)nc2cc3[nH]c(=O)c(C(C)C)nc3cc21 do in these assays?
D3 ag: 63*; TDP1 cell noCPT: 26µM*; DRD3 antagonist: 39; TDP1 cell CPT: 18µM*; IL-1B inflam inh: -52*; ClpP mod: 4%
